Assay results published in PubChem BioAssay AID652031 (The Scripps Research Institute Molecular Screening Center, 2013).
About 70 (0.4%) of roughly 16,000 compounds were called active. This is one part of a sample in which actives are shown more often than they occur. Rule as the data show it: active = inhibition above about 50%; inactive = the rest.

Biological target: Kappa-type opioid receptor (Homo sapiens) (UniProt P41145)
Experiment: antagonists of human kappa opioid receptor OPRK1, Maybridge library (AID 652031)
Conditions: OPRK1 cells, antagonist mode, fluorescence readout; at 9 µM; stronger effect = higher value

Sequence of Kappa-type opioid receptor (Homo sapiens) (P41145 whole entry, looked up): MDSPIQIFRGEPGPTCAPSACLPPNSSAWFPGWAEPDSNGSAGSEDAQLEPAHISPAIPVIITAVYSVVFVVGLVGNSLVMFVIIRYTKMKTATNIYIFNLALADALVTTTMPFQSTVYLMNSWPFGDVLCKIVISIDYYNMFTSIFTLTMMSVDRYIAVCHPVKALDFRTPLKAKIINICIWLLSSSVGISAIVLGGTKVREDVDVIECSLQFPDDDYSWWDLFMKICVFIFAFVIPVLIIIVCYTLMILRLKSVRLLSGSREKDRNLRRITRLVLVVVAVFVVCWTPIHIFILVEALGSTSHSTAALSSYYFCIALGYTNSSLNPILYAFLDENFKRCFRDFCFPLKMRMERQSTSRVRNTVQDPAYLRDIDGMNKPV

| Structure (SMILES) | inhibition |
| --- | --- |
| O=[N+]([O-])c1ccc2ncccc2c1-n1cccc1 | -23.5% (inactive) |
| Cc1nn(-c2ccccc2)nc1C(=O)Nc1nnc(C2CC2)s1 | 8.4% (inactive) |
| Cc1ccc(Oc2c(C)[nH]c(=S)[nH]c2=O)cc1 | -1.2% (inactive) |
| O=C(O)C1CCC1C(=O)Nc1nnc(C2CC2)s1 (stereo unspecified) | 7.5% (inactive) |
| COC(=O)c1ccc(/C=C2\C(=O)Nc3ccccc32)n1-c1ccc(F)cc1 | 84.7% (active) |
| COC(=O)/C=C/c1cn(C2OCC(CO)C2O)c(=O)[nH]c1=O (stereo unspecified) | -22% (inactive) |
| COc1ccc(Cc2nc(C(C)(C)C)cs2)cc1 | 10.7% (inactive) |
| CCOC(=O)CCSc1cc(-n2cccc2)c(Cl)cc1[N+](=O)[O-] | -12.9% (inactive) |
| Cn1cnnc1SCC(=O)Nc1cc(C(F)(F)F)cc(C(F)(F)F)c1 | 0.9% (inactive) |
| CCO/N=C\c1nn(S(C)(=O)=O)cc1Br | -12.1% (inactive) |
| O=S(=O)(CCSc1ccccc1NS(=O)(=O)c1cccs1)c1ccc(Cl)cc1 | -16.4% (inactive) |
| COc1ccc(/C=N/Nc2nc(C)cc(=O)[nH]2)c(OC)c1 | 10.6% (inactive) |
| COC(=O)C1=C(NNc2ccccc2)CSC1 | 8.6% (inactive) |
| CC(C)NC(=O)NNc1c(Cl)cncc1Cl | 4.6% (inactive) |
| O=C(CSc1ccc(Cl)cc1)NCCSCc1ccco1 | 15.7% (inactive) |
| COC(=O)CCN1CCc2cc(N=Nc3ccc(C(F)(F)F)cc3)ccc21 | 15.2% (inactive) |
| O=c1[nH]cc(Br)c(=O)[nH]1 | 6.1% (inactive) |
| CCCc1nc(N)ncc1C(=O)OCC | -2.5% (inactive) |

| Structure (SMILES) | inhibition |
| --- | --- |
| O=C(c1ccc(Oc2ccc(Cl)cc2)c([N+](=O)[O-])c1)N1CCCC1 | 4.1% (inactive) |
| Cc1cc(-c2noc(-c3cccs3)n2)no1 | -20.2% (inactive) |
| CC(C)(C)NC(=O)N/N=C/c1[nH]ncc1Br | 1% (inactive) |
| CC(C)c1ccc(N2C(=O)/C(=C\c3ccc(-c4ccc([N+](=O)[O-])cc4)o3)SC2=S)cc1 | 8.3% (inactive) |
| CS/C(=N/S(=O)(=O)c1c(C)noc1C)NNC(=O)Nc1ccc(Cl)cc1 | 1.3% (inactive) |
| NC(N)=N/C(N)=N/c1nnc(C(F)(F)F)s1 | 13.1% (inactive) |
| CCOC(=O)Cc1nc(N)ncc1C(=O)OCC | 17.3% (inactive) |
| COC(C)(OC)c1ccc(C#N)c(=S)[nH]1 | -2.3% (inactive) |
| S=C(Nc1cccnc1)N1CCCN(Cc2ccc(Cl)cc2Cl)CC1 | 4.7% (inactive) |
| O=C1C=C(NNc2ccccc2)CCC1 | -30.2% (inactive) |
| O=C(N/N=C/c1ccc(Cl)cc1Cl)/C(=C/c1cccs1)NC(=O)c1ccccc1 | 11.5% (inactive) |
| CCc1cnc(NS(=O)(=O)c2cc(Cl)sc2Cl)nc1-c1c(F)cccc1F | 1.8% (inactive) |
| CCOCCOCCN(CC)c1ccc(N=Nc2c(C#N)cc([N+](=O)[O-])cc2C#N)c(NC(C)=O)c1 | -11.4% (inactive) |
| CCCc1c(C(=O)O)cnn1-c1ccc(Cl)cc1 | -5.5% (inactive) |
| Cc1ccc2c(c1)C(=O)C(=O)S2 | -13.9% (inactive) |
| Cc1ccccc1C(=O)NNC(=O)c1ccccc1C1=NCCCN1 | -4.3% (inactive) |
| N#Cc1cccnc1NNC(=O)Nc1ccc(OCc2ccccc2)cc1 | 13.7% (inactive) |
| O=C1NC(=O)c2cc([N+](=O)[O-])c(Sc3c(Cl)cccc3Cl)cc21 | 4.3% (inactive) |
